About 7,900 targets were measured; listed, in parts, are those with a hit and a random draw of the rest. About 0.6% of all pairs of compound and target were hits.
Experiments:
Assay in all cases: log2 fold change, soluble protein after heating vs DMSO (PISA); higher = thermal stabilisation; K562 cells, 10 uM, 30 min; active = over 0.2 and 3.5 SD of the protein, either way, in both replicates (recomputed)
bafetinib = compound: Cc1ccc(NC(=O)c2ccc(CN3CC[C@H](N(C)C)C3)c(C(F)(F)F)c2)cc1Nc1nccc(-c2cncnc2)n1 [bafetinib]
Summary of the method: (§1)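 K562 cells at 2×10^6 cells/mL were given 10 μM compound for 30 min. Aliquots then went through 3 min of heating across 48°C-58°C, were pooled, and were extracted in PBS with 0.5% NP-40 at 4°C, and the supernatant after 21,000xg for 90 min was quantified by TMTpro 16plex LC-MS/MS with channel sums equalised. Thermal stability relative to control samples, from duplicates, is given as log2 fold change.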

[1] = compound: Cc1cccc(CC(=O)N2CCc3c2ccc(-c2cn(C)c4ncnc(N)c24)c3F)n1
Summary of the method: as §1

nilotinib = compound: Cc1cn(-c2cc(NC(=O)c3ccc(C)c(Nc4nccc(-c5cccnc5)n4)c3)cc(C(F)(F)F)c2)cn1 [nilotinib]
Summary of the method: as §1

[2] = compound: Cc1nc(Nc2n[nH]c3c2CN(C(=O)N[C@H](CN(C)C)c2ccccc2)C3(C)C)c2sccc2n1
Summary of the method: as §1

dasatinib = compound: Cc1nc(Nc2ncc(C(=O)Nc3c(C)cccc3Cl)s2)cc(N2CCN(CCO)CC2)n1 [dasatinib]
Summary of the method: as §1

[3] = compound: Cc1ncc(-c2ccnc(Nc3ccc(S(C)(=O)=O)cc3)n2)n1C(C)C
Summary of the method: as §1

[4] = compound: Cn1cc(-c2ccc3c(c2)CCN3C(=O)Cc2cccc(C(F)(F)F)c2)c2c(N)ncnc21
Summary of the method: as §1

[5] = compound: Cn1cc(-c2ccc3nnc(C(F)(F)c4ccc5ncccc5c4)n3n2)cn1
Summary of the method: as §1

tipifarnib = compound: Cn1cncc1[C@@](N)(c1ccc(Cl)cc1)c1ccc2c(c1)c(-c1cccc(Cl)c1)cc(=O)n2C [tipifarnib]
Summary of the method: as §1

mubritinib = compound: FC(F)(F)c1ccc(/C=C/c2nc(COc3ccc(CCCCn4ccnn4)cc3)co2)cc1 [mubritinib]
Summary of the method: as §1

[6] = compound: NC(=O)Nc1cc(-c2cccc(F)c2)sc1C(=O)N[C@H]1CCCNC1
Summary of the method: as §1

[7] = compound: NC(=O)c1cnc(N[C@@H]2CCCC[C@@H]2N)nc1Nc1cccc(-n2nccn2)c1
Summary of the method: as §1

[8] = compound: NC1(c2ccc(-c3nc4ccn5c(=O)[nH]nc5c4cc3-c3ccccc3)cc2)CCC1
Summary of the method: as §1

[9] = compound: NCC(=O)Nc1ccc(-n2nc(C(F)(F)F)cc2-c2ccc3c(ccc4ccccc43)c2)cc1
Summary of the method: as §1

entinostat = compound: Nc1ccccc1NC(=O)c1ccc(CNC(=O)OCc2cccnc2)cc1 [entinostat]
Summary of the method: as §1

vorinostat = compound: O=C(CCCCCCC(=O)Nc1ccccc1)NO [vorinostat]
Summary of the method: as §1

citarinostat = compound: O=C(CCCCCCNC(=O)c1cnc(N(c2ccccc2)c2ccccc2Cl)nc1)NO [citarinostat]
Summary of the method: as §1

silmitasertib = compound: O=C(O)c1ccc2c(c1)nc(Nc1cccc(Cl)c1)c1ccncc12 [silmitasertib]
Summary of the method: as §1

[10] = compound: O=C1NC(=O)C(c2cnc3ccccn23)=C1c1cn2c3c(cc(F)cc13)CN(C(=O)N1CCCCC1)CC2
Summary of the method: as §1

[11] = compound: c1cc(OCCN2CCCCC2)cc(-c2n[nH]c3ccc(-c4nnc[nH]4)cc23)c1
Summary of the method: as §1

Measured: log2 fold change

NOP58 (UniProt Q9Y2X3)
Chain of UniProt Q9Y2X3 (Q9Y2X3 whole entry, looked up): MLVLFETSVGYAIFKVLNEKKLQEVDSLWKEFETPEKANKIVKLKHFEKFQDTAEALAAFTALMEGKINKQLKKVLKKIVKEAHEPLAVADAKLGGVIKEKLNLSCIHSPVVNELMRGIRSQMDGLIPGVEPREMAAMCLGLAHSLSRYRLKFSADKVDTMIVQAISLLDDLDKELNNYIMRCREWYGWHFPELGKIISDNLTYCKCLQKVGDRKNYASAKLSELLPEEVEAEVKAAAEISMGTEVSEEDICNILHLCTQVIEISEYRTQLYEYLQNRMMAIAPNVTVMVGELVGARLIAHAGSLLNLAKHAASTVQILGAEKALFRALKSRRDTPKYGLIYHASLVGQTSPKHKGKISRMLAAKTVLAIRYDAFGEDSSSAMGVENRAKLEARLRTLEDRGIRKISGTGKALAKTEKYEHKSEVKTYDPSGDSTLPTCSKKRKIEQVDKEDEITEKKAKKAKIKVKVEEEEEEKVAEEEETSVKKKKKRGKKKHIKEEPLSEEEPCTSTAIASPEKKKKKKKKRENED
inactive: bafetinib 0.146 | [1] -0.154 | nilotinib 0.03 | [2] -0.194 | dasatinib 0.266 | [3] -0.142 | [4] -0.194 | [5] -0.093 | tipifarnib 0.067 | mubritinib -0.071 | [6] -0.012 | [7] 0.052 | [8] 0.316 | [9] 0.043 | entinostat -0.05 | vorinostat -0.087 | citarinostat -0.048 | silmitasertib 0.108 | [10] 0.082 | [11] -0.119

MTHFS (UniProt P49914)
Chain of UniProt P49914 (P49914 whole entry, looked up): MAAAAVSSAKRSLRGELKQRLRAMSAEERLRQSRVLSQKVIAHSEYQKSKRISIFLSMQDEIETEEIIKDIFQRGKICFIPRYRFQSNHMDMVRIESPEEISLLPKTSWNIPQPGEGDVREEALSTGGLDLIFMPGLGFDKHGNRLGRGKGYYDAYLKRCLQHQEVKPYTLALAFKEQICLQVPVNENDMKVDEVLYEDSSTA
inactive: bafetinib 0.074 | [1] 0.014 | nilotinib 0.154 | [2] 0.045 | dasatinib -0.094 | [3] 0.003 | [4] 0.032 | [5] -0.008 | tipifarnib 0.001 | mubritinib 0.045 | [6] -0.021 | [7] -0.028 | [8] -0.086 | [9] -0.135 | entinostat 0.007 | vorinostat -0.1 | citarinostat 0.025 | silmitasertib 0.021 | [10] 0.014 | [11] -0.057

NDUFA4 (UniProt O00483)
Chain of UniProt O00483 (O00483 whole entry, looked up): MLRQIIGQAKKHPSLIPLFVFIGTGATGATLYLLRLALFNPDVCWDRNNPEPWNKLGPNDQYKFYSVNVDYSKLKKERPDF
inactive: bafetinib -0.043 | [1] 0.014 | nilotinib 0.024 | [2] 0.02 | dasatinib 0.032 | [3] -0.074 | [4] 0.039 | [5] 0.239 | tipifarnib 0.054 | mubritinib 0.018 | [6] 0.026 | [7] 0.009 | [8] -0.075 | [9] -0.013 | entinostat 0.061 | vorinostat -0.11 | citarinostat 0.037 | silmitasertib -0.005 | [10] -0.056 | [11] -0.098

MPHOSPH10 (UniProt O00566)
Chain of UniProt O00566 (O00566 whole entry, looked up): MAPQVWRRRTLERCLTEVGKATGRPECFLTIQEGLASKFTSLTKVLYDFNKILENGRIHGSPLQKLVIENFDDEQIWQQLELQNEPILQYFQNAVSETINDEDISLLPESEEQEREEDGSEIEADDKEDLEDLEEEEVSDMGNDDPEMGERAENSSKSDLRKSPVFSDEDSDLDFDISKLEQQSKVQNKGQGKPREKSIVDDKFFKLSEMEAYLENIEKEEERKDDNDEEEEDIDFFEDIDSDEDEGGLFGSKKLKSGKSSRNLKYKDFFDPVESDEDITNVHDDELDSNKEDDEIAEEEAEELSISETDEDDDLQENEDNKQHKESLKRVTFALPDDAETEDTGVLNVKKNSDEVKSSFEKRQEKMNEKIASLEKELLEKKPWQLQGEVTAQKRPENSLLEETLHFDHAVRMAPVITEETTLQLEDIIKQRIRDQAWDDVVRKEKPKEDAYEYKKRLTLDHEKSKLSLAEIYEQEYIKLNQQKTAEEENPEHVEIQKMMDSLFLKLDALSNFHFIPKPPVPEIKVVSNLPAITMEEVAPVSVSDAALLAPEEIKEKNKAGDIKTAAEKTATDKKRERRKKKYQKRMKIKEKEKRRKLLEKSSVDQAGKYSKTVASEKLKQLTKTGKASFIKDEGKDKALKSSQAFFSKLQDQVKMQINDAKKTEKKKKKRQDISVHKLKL
inactive: bafetinib 0.137 | [1] -0.045 | nilotinib -0.055 | [2] -0.028 | dasatinib 0.138 | [3] -0.199 | [4] -0.259 | [5] -0.001 | tipifarnib 0.246 | mubritinib -0.069 | [6] 0.089 | [7] 0.016 | [8] 0.186 | [9] 0.064 | entinostat 0.017 | vorinostat 0.045 | citarinostat 0.062 | silmitasertib 0.112 | [10] 0.067 | [11] -0.169

MXRA7 (UniProt P84157)
Chain of UniProt P84157 (P84157 whole entry, looked up): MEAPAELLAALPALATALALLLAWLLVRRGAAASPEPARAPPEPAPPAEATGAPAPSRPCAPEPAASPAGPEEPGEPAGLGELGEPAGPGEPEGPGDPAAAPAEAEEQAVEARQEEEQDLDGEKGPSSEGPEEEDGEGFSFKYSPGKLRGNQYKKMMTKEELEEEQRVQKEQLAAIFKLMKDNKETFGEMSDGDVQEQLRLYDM
active: [9] -0.302
inactive: bafetinib -0.074 | [1] -0.075 | nilotinib -0.02 | [2] -0.057 | dasatinib 0.042 | [3] 0.057 | [4] 0.03 | [5] -0.042 | tipifarnib 0.018 | mubritinib 0.002 | [6] -0.097 | [7] 0.037 | [8] 0.037 | entinostat 0.008 | vorinostat 0.003 | citarinostat -0.006 | silmitasertib 0.028 | [10] -0.013 | [11] 0.061

MSH6 (UniProt P52701)
Chain of UniProt P52701 (P52701 whole entry, looked up): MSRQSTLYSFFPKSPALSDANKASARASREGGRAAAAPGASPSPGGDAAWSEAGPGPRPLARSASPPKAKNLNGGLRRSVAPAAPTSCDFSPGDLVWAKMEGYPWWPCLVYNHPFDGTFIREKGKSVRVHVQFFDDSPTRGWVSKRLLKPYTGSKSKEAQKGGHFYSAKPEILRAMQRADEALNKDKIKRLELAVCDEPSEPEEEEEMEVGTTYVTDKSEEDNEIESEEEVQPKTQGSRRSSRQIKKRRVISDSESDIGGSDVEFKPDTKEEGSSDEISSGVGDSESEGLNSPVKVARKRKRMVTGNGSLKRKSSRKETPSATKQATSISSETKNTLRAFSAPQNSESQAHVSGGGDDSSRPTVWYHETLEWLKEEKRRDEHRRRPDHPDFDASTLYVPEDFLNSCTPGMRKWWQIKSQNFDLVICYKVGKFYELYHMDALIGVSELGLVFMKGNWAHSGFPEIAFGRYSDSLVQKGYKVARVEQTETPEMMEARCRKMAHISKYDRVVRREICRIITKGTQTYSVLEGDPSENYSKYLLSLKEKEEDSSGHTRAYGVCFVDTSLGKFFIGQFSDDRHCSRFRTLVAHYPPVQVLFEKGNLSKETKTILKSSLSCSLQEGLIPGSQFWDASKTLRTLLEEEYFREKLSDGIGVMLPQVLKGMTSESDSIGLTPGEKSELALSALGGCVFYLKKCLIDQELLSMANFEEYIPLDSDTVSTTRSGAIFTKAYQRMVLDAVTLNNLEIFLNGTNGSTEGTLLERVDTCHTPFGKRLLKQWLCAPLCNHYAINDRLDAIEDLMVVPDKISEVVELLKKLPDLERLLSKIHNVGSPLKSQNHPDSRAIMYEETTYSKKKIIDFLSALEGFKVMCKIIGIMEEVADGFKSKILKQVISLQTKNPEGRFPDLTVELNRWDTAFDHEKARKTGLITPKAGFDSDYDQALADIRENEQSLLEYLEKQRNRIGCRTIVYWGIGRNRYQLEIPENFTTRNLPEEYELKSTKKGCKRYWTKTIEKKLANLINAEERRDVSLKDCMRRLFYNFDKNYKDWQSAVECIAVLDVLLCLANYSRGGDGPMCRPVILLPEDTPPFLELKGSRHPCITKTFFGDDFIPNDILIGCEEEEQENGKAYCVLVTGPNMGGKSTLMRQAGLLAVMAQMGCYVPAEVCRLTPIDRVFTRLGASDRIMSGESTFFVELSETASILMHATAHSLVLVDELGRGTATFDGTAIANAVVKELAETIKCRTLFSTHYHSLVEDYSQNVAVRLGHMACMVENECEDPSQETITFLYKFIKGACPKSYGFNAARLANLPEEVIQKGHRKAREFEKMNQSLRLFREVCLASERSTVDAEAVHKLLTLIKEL
inactive: bafetinib -0.019 | [1] 0.101 | nilotinib -0.116 | [2] -0.179 | dasatinib -0.325 | [3] -0.1 | [4] 0.139 | [5] 0.167 | tipifarnib -0.174 | mubritinib 0 | [6] -0.033 | [7] -0.091 | [8] -0.213 | [9] -0.191 | entinostat 0.229 | vorinostat 0.273 | citarinostat 0.347 | silmitasertib 0.14 | [10] -0.169 | [11] 0.097

MRPS22 (UniProt P82650)
inactive: bafetinib 0.233 | [1] 0.137 | nilotinib -0.21 | [2] 0.044 | dasatinib -0.024 | [3] 0.012 | [4] 0.003 | [5] 0.017 | tipifarnib -0.11 | mubritinib 0.15 | [6] -0.008 | [7] 0.031 | [8] -0.098 | [9] 0.006 | entinostat 0.027 | vorinostat 0.131 | citarinostat 0.035 | silmitasertib -0.071 | [10] -0.069 | [11] -0.006

NUDCD2 (UniProt Q8WVJ2)
Chain of UniProt Q8WVJ2 (Q8WVJ2 whole entry, looked up): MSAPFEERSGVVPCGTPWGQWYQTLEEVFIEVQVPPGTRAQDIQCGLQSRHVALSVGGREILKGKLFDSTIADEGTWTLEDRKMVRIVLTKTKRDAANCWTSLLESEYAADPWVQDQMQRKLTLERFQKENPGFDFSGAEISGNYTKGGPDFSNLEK
inactive: bafetinib 0.017 | [1] 0.033 | nilotinib -0.119 | [2] -0.216 | dasatinib -0.171 | [3] -0.026 | [4] 0.02 | [5] 0.066 | tipifarnib -0.1 | mubritinib 0.077 | [6] -0.108 | [7] -0.099 | [8] -0.056 | [9] -0.172 | entinostat 0.028 | vorinostat 0.147 | citarinostat 0.007 | silmitasertib 0.063 | [10] -0.183 | [11] -0.044

— the supplement of paper PMC10849652
